The results in this text go back to paper PMC7862700, “An all-to-all approach to the identification of sequence-specific readers for epigenetic DNA modifications on cytosine”.

Experiment in all cases: DAPPL (digital affinity profiling via proximity ligation, sequencing); 10 mM Tris-HCl pH 7.5, 50 mM NaCl, 1 mM DTT, 4% glycerol, room temperature, 30 min; GST-TFs on glutathione beads, 16-mer random dsDNA library, 0.1% formaldehyde crosslink after washing; high values mean tight binding
Conditions in all cases: protein: recombinant; tags: N-terminal GST; dsDNA, one strand shown

One experiment has as its target T1, ERF (Homo sapiens, UniProt P50548 1-548).
T1 sequence: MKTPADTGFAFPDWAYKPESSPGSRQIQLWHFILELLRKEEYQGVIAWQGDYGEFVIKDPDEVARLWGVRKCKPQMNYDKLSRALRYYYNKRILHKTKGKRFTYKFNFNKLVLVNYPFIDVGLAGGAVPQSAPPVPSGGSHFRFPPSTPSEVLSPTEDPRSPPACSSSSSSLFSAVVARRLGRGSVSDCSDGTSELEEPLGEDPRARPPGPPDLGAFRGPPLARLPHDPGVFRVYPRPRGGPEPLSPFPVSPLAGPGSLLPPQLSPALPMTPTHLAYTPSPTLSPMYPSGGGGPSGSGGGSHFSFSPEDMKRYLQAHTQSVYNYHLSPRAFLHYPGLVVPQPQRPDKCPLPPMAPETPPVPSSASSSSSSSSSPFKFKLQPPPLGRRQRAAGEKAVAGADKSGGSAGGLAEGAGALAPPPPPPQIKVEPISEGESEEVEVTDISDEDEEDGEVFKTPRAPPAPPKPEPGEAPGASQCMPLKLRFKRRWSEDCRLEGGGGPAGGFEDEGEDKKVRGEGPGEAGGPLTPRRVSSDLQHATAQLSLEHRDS
The method in brief:
(§1)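 The binding signal reported is, for every hexamer, its read frequency for a factor over its read frequency for the tag-only sample. Reads came from pools of yeast-expressed, GST-fused human transcription factors on glutathione beads, barcoded with DNA and mixed with that sample, which were incubated with 200 nmole of a random double-stranded 16-mer DNA library in Tris/NaCl/DTT/glycerol buffer at room temperature for 30 min. After washing, the pools were crosslinked with 0.1% formaldehyde, proximity-ligated with BsaI/T4 ligase for 1 h at 37 °C, PCR-amplified and sequenced on an Illumina NextSeq500.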

A further experiment addresses T2, ETV3L (Homo sapiens, UniProt Q6ZN32 1-361).
T2 sequence: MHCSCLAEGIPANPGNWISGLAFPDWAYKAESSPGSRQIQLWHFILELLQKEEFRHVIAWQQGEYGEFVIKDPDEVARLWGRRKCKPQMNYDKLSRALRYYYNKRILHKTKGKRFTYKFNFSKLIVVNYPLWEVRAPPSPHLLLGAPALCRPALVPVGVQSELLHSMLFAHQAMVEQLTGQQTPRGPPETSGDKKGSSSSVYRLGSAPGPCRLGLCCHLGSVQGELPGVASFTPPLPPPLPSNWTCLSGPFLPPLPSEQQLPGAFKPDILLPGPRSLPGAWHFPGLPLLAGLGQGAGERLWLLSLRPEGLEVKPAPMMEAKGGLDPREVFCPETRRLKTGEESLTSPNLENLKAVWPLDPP
The method in brief: as §1

The target in a further experiment is T3, ETS2 (Homo sapiens, UniProt P15036 1-469).
T3 sequence: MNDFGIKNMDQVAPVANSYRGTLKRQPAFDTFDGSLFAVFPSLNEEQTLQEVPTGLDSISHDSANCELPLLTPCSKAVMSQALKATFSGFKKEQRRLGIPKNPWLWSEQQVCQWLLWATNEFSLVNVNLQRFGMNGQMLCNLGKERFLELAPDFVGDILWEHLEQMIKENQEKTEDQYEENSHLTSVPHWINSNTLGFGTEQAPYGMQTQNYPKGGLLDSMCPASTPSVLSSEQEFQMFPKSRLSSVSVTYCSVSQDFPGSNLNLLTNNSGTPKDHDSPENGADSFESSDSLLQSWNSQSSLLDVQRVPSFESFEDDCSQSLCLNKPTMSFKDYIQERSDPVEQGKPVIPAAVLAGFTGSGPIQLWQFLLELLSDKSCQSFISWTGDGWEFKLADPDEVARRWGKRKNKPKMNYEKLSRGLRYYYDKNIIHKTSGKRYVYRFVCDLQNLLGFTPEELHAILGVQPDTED
The method in brief:
as §1

In the next experiment the target is T4, SPDEF (Homo sapiens, UniProt O95238 1-335).
T4 sequence: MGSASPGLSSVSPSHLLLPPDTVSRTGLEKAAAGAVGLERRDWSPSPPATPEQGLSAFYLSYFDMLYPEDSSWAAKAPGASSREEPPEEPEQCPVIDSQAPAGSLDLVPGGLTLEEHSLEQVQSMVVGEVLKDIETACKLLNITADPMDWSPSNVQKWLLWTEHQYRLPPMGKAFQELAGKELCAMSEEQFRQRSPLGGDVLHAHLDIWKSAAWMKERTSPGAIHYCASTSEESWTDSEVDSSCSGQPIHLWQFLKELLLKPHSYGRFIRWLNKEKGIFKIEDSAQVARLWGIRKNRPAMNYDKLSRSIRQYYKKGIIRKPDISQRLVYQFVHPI
The method in brief:
as §1

The target of the next experiment is T5, ETV7 (Homo sapiens, UniProt Q9Y603 1-341).
T5 sequence: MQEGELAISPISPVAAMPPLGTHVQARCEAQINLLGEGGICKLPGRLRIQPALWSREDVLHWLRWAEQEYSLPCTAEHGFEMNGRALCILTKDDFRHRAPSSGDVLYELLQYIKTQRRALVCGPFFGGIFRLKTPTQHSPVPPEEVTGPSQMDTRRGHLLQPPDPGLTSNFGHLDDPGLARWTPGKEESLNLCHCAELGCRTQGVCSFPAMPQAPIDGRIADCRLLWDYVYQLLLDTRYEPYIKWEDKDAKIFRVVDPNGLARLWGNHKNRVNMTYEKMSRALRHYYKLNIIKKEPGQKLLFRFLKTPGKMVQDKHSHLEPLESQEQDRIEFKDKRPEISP
The method in brief:
as §1

A further experiment has as its target T6, ELF5 (Homo sapiens, UniProt Q9UKW6-2 1-255).
T6 sequence: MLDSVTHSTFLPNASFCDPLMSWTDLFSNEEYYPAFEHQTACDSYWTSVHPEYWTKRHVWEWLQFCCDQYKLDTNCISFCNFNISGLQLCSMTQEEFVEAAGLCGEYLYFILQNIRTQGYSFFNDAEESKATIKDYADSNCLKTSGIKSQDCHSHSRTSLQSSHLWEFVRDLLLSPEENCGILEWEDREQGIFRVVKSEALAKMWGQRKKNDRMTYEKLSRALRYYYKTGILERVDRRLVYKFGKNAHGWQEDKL
The method in brief:
as §1

A further experiment deals with T7, ETV3 (Homo sapiens, UniProt P41162-2 1-143).
T7 sequence: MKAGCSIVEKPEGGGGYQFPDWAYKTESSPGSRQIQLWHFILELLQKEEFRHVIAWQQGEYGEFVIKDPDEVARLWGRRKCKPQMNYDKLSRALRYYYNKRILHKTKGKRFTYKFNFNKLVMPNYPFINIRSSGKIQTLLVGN
The method in brief: as §1

A further experiment has as its target ETV6 (Homo sapiens, UniProt P41212 1-452). The method in brief:
as §1

Sequence of ETV6 (P41212 whole entry): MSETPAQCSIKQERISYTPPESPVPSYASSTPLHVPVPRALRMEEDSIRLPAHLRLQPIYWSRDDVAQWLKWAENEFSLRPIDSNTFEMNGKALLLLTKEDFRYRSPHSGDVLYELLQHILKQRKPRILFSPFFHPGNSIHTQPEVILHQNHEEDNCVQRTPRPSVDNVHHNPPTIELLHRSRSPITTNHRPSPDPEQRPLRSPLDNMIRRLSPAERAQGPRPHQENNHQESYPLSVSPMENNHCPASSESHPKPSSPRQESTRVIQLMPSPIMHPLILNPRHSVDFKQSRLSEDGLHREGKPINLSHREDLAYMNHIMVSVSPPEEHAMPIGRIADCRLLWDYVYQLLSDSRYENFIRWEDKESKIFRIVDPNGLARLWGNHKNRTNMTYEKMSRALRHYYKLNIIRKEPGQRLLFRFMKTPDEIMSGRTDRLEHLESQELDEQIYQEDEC

Consider ACTACG, for which the binding signal with ERF is 1.34 fold enrichment (6-mer frequency, TF over GST control); with ETV3L it was 1.31 fold enrichment (6-mer frequency, TF over GST control); with ETS2, 1.26 fold enrichment (6-mer frequency, TF over GST control); with SPDEF it was 1.27 fold enrichment (6-mer frequency, TF over GST control); with ETV7, 1.4 fold enrichment (6-mer frequency, TF over GST control); with ELF5 it was 1.33 fold enrichment (6-mer frequency, TF over GST control). Further, the binding signal in the experiment with ETV3 was 1.35 fold enrichment (6-mer frequency, TF over GST control); with ETV6, 1.32 fold enrichment (6-mer frequency, TF over GST control).

Regarding CTCTTG, the binding signal with ERF was 1.53 fold enrichment (6-mer frequency, TF over GST control); with ETV3L, 1.42 fold enrichment (6-mer frequency, TF over GST control); with ETS2, 1.23 fold enrichment (6-mer frequency, TF over GST control); with SPDEF, 1.26 fold enrichment (6-mer frequency, TF over GST control); with ETV7 it was 1.27 fold enrichment (6-mer frequency, TF over GST control); with ELF5 it was 1.43 fold enrichment (6-mer frequency, TF over GST control). The binding signal with ETV3 was 1.35 fold enrichment (6-mer frequency, TF over GST control); in the experiment with ETV6, 1.2 fold enrichment (6-mer frequency, TF over GST control).

In the case of ATGGCC, the binding signal with ERF is 1.27 fold enrichment (6-mer frequency, TF over GST control); with ETV3L it was 1.32 fold enrichment (6-mer frequency, TF over GST control); with ETS2, 1.37 fold enrichment (6-mer frequency, TF over GST control); in the experiment with SPDEF, 1.32 fold enrichment (6-mer frequency, TF over GST control); with ETV7, 1.44 fold enrichment (6-mer frequency, TF over GST control); in the experiment with ELF5 it was 1.32 fold enrichment (6-mer frequency, TF over GST control). The binding signal with ETV3 is 1.39 fold enrichment (6-mer frequency, TF over GST control); in the experiment with ETV6, 1.34 fold enrichment (6-mer frequency, TF over GST control).

TCCTAA: the binding signal with ERF is 1.55 fold enrichment (6-mer frequency, TF over GST control); with ETV3L it was 1.36 fold enrichment (6-mer frequency, TF over GST control); with ETS2 it was 1.49 fold enrichment (6-mer frequency, TF over GST control); with SPDEF, 1.6 fold enrichment (6-mer frequency, TF over GST control); with ETV7, 1.48 fold enrichment (6-mer frequency, TF over GST control); in the experiment with ELF5, 1.5 fold enrichment (6-mer frequency, TF over GST control). In addition, the binding signal was 1.45 fold enrichment (6-mer frequency, TF over GST control) with ETV3 and 1.55 fold enrichment (6-mer frequency, TF over GST control) with ETV6.

TTACCC: the binding signal with ERF is 1.35 fold enrichment (6-mer frequency, TF over GST control); in the experiment with ETV3L it was 1.26 fold enrichment (6-mer frequency, TF over GST control); in the experiment with ETS2, 1.42 fold enrichment (6-mer frequency, TF over GST control); with SPDEF it was 1.33 fold enrichment (6-mer frequency, TF over GST control); in the experiment with ETV7 it was 1.41 fold enrichment (6-mer frequency, TF over GST control); in the experiment with ELF5 it was 1.43 fold enrichment (6-mer frequency, TF over GST control). In addition, the binding signal with ETV3 was 1.35 fold enrichment (6-mer frequency, TF over GST control); with ETV6, 1.29 fold enrichment (6-mer frequency, TF over GST control).

For the sequence TTCTAT, the binding signal with ERF was 1.46 fold enrichment (6-mer frequency, TF over GST control); with ETV3L, 1.35 fold enrichment (6-mer frequency, TF over GST control); with ETS2, 1.38 fold enrichment (6-mer frequency, TF over GST control); with SPDEF, 1.35 fold enrichment (6-mer frequency, TF over GST control); in the experiment with ETV7 it was 1.33 fold enrichment (6-mer frequency, TF over GST control); with ELF5, 1.3 fold enrichment (6-mer frequency, TF over GST control). Further, the binding signal is 1.33 fold enrichment (6-mer frequency, TF over GST control) with ETV3 and 1.28 fold enrichment (6-mer frequency, TF over GST control) with ETV6.

Consider TTAGCA, for which the binding signal with ERF was 1.29 fold enrichment (6-mer frequency, TF over GST control); in the experiment with ETV3L, 1.26 fold enrichment (6-mer frequency, TF over GST control); with ETS2, 1.16 fold enrichment (6-mer frequency, TF over GST control); with SPDEF it was 1.23 fold enrichment (6-mer frequency, TF over GST control); with ETV7, 1.19 fold enrichment (6-mer frequency, TF over GST control); with ELF5, 1.15 fold enrichment (6-mer frequency, TF over GST control). The binding signal was 1.19 fold enrichment (6-mer frequency, TF over GST control) with ETV3 and 1.25 fold enrichment (6-mer frequency, TF over GST control) with ETV6.

As to ACGAAA, the binding signal with ERF is 1.34 fold enrichment (6-mer frequency, TF over GST control); with ETV3L, 1.13 fold enrichment (6-mer frequency, TF over GST control); with ETS2 it was 1.15 fold enrichment (6-mer frequency, TF over GST control); in the experiment with SPDEF it was 1.18 fold enrichment (6-mer frequency, TF over GST control); in the experiment with ETV7, 1.23 fold enrichment (6-mer frequency, TF over GST control); with ELF5, 1.09 fold enrichment (6-mer frequency, TF over GST control). Further, the binding signal with ETV3 is 1.03 fold enrichment (6-mer frequency, TF over GST control); with ETV6, 1.13 fold enrichment (6-mer frequency, TF over GST control).
